The results in this text go back to PubChem BioAssay AID624330 (Southern Research Specialized Biocontainment Screening …, 2012).

Out of some 340,000 compounds screened, about 2,100 (0.62%) were called active.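 How the source made its calls: active means first-screen hits whose inhibition reached a set limit at any dose in the follow-up dose series; inconclusive means inhibition above the set first-screen limit but never retested; inactive means the rest.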 Not all results are given here. Measured potencies and affinities stand elsewhere.

For the assay, the target named is Rac GTPase-activating protein 1 (Homo sapiens) (UniProt Q9H0H5). The assay is described as follows: blockers of MgcRacGAP-driven Rac1 GTP hydrolysis – biochemical, ADP Hunter fluorescence, primary and confirmatory, confirmation (AID 624330).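 Further: fluorescence reports GDP produced by GAP-driven GTP hydrolysis.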 The note with it: MgcRacGAP-stimulated Rac1 GTP hydrolysis, at 30 µM, active compounds read high, GST-tagged Rac1 F28L mutant substrate.
Chain of Rac GTPase-activating protein 1 (Homo sapiens) (Q9H0H5 whole entry, looked up): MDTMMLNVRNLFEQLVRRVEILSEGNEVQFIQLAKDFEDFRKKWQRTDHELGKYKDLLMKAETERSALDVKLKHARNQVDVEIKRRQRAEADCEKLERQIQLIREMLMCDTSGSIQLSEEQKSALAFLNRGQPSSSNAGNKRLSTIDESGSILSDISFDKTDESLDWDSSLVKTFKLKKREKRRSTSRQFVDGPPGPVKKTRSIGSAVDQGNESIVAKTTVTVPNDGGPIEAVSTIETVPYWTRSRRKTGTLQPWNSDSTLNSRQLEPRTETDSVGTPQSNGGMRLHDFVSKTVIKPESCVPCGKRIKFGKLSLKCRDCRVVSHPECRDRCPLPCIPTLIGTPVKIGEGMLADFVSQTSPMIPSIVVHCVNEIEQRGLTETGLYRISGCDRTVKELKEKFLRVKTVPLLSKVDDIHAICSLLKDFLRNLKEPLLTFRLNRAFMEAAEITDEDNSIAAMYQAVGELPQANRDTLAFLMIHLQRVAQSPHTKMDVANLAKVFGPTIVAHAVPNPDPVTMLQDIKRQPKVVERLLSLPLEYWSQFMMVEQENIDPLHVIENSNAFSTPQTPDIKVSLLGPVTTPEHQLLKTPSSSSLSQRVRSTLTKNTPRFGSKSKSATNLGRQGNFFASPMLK
For `C#Cc1ccc(CN2CCN(CCc3ccccc3)C(CCO)C2)cc1` (centres undefined), the inhibition was 5.19% (inactive).
Under `Cc1c(C)c2ccc(OCC(=O)NC3CCN(Cc4ccccc4)CC3)cc2oc1=O` stands 4.93% (inactive); under `C[C@@H]1CCCCO[C@H](CN(C)C(=O)Nc2ccc(F)cc2)[C@@H](C)CN([C@H](C)CO)C(=O)c2cc(NC(=O)c3ccccc3)ccc2O1`, 5.34% (inactive).
Under `O=C(O)c1ccccc1N=Nc1ccc(O)cc1` stands 13.8% (inactive); under `Nc1ccc(N=Nc2ccccc2Cl)c(N)n1`, 10.4% (inactive).
In the case of `Nc1ccc(N=Nc2ccccc2)c(N)n1`, the inhibition was 8.49% (inactive).
`Oc1ccc(N=Nc2ccc3ccccc3c2)cc1`: the inhibition is 18.5% (inactive).
The result for `O=C(Nc1cccc(-c2ccccc2)c1)N1CCN(C(=O)Nc2cccc(-c3ccccc3)c2)CC1` reads 14.5% (inactive); that for `Cc1cc(NC(=O)c2ccc(C)o2)no1`, 2.09% (inactive); that for `CCOC(=O)N1CCC(N2Cc3cccc(C(=O)Nc4ccc(N(CC)CC)cc4C)c3C2=O)CC1`, -10.8% (inactive).
Regarding `COC(=O)CNC(=O)c1nn(-c2cccc(OC)c2)c(=O)c2ccccc12`, the inhibition was 7.12% (inactive).
In the case of `O=c1c(CN2CCN(c3cccc(Cl)c3)CC2)coc2c(Cl)cc(Cl)cc12`, the inhibition is 1.43% (inactive).
Under `CCOC(=O)C1CCN(Cc2coc3c(Cl)cc(Cl)cc3c2=O)CC1` stands 14.9% (inactive); under `CCOC(=O)c1cnc2c(cnn2C)c1NCCC(O)C(F)(F)F` (centres undefined), 12.4% (inactive).
Regarding `COc1ccc(CCC(=O)NC2CCCc3ccccc32)cc1OC` (centres undefined), the inhibition was 5.44% (inactive).
The result for `COc1ccc(NC(=O)c2cc3n(n2)C(C(F)(F)F)CC(c2ccco2)N3)cc1` (centres undefined) reads 14.5% (inactive).
Under `CCOc1ccc(NC(=O)c2cc3n(n2)C(C(F)(F)F)CC(c2ccco2)N3)cc1` (centres undefined) stands 6.77% (inactive); under `CCN(C[C@H]1N[C@@](Cc2ccccc2)(C(=O)OC)[C@H]2C(=O)N(Cc3ccccc3)C(=O)[C@@H]12)C(=O)COc1ccccc1`, 2.94% (inactive).
With `Cc1cc2[nH]c3ccccc3c2c(C)n1`, the inhibition is 5.1% (inactive).
Under `Cc1cc2c([nH]c3ccccc32)c(C)n1` stands 17.6% (inactive); under `Cc1ccc(CNc2ccc3c(c2)OCO3)cc1`, 10.4% (inactive); under `O=C(NCc1ccncc1)C(=O)Nc1ccc2c(c1)OCO2`, 3.26% (inactive).
The result for `Cc1cc(NCc2ccncc2)ccc1Br` reads 22.5% (inactive); that for `O=C(NCc1ccncc1)Nc1ccc2c(c1)OCO2`, 14.7% (inactive).
The result for `COc1ccc(CN(C)C(=O)Cc2ccc(OC)c(S(=O)(=O)N3CCOCC3)c2)cc1` reads 6.77% (inactive); that for `O=C1CSC(c2cn(-c3ccccc3)nc2-c2cc3ccccc3oc2=O)N1Cc1cccnc1` (centres undefined), -1.18% (inactive); that for `CCN(CC)CCCN(C(=O)c1ccccc1F)c1nc(-c2ccc(OC)cc2)cs1`, 13.2% (inactive).
Regarding `c1ccc(C2=NN(c3ccccc3)CC2)cc1`, the inhibition is 10.1% (inactive).
Under `CSc1nnc(-c2nnc(SC)n2-c2ccccc2)n1-c1ccccc1` stands 5.06% (inactive).
As for `COC(=O)C1=C(C)NC(=O)NC1c1ccc(OCC(=O)N2CCCCC2)cc1` (centres undefined), the inhibition is 6.29% (inactive).
Turning to `CC1(C)OC(=O)C=C[C@]2(C)[C@H]3CC[C@@]4(C)[C@H](C(=O)O)OC(=O)[C@H]5O[C@]54[C@]3(C)C(=O)C[C@@H]12`, the inhibition is 10.6% (inactive).
Regarding `C[C@@H]1CN([C@H](C)CO)S(=O)(=O)c2ccc(C#Cc3ccccc3)cc2O[C@@H]1CN(C)C(=O)CN(C)C`, the inhibition is 10.8% (inactive).
Take `CCOc1ccc(/C=N/NC(=O)Cc2csc(Nc3cccc(C(F)(F)F)c3)n2)cc1`: the inhibition was 13.7% (inactive).
The result for `Cc1ccc(/C=C/C(=O)Nc2ccc([N+](=O)[O-])cc2)o1` reads 5.27% (inactive); that for `Cc1ccc(/C=C/C(=O)Nc2ccncc2)o1`, 8.37% (inactive); that for `O=C(O)C1C2C=CC3(CN(c4cccc(C(F)(F)F)c4)C(=O)C13)O2` (centres undefined), 2.13% (inactive).
Under `Cc1cc(C)cc(N(CC(=O)N2CCCC2)S(C)(=O)=O)c1` stands 0.27% (inactive).
Under `COc1ccccc1C(CNC(=O)CNC(=O)c1ccccc1Cl)N1CCCC1` (centres undefined) stands 4.57% (inactive); under `CCOCCCNC(=O)/C(C#N)=C/c1ccc(Cl)c([N+](=O)[O-])c1`, 2.68% (inactive); under `CCOCCCNC(=O)/C(C#N)=C/c1ccc(C)o1`, -11.1% (inactive).
Regarding `O=S(=O)(c1ccccc1)c1nc(Nc2cccc(O)c2)sc1Cl`, the inhibition was 8.03% (inactive).
As for `COc1ccccc1NC(=O)c1cc2ccccc2o1`, the inhibition is 10.9% (inactive).
As for `COc1ccc2[nH]c3c(c2c1)CNCC3`, the inhibition was 17.4% (inactive).
Under `CCN1CCCC1CNC(=O)C(=O)Nc1ccc(OC)cc1` (centres undefined) stands 8.81% (inactive); under `O=C(CNCC1CCCCC1)Nc1ccc(OC(F)(F)F)cc1`, 19.5% (inactive); under `O=C(CN(Cc1ccco1)C(=O)CNS(=O)(=O)c1ccc(F)cc1)NCc1ccco1`, 7.49% (inactive).
Under `COCc1cc(/C=N\NC(=O)c2ccc(Cl)cc2)ccc1OC` stands 7.25% (inactive); under `Cc1ccc(Cn2nnc3c(=O)[nH]c(C4CCCN(C(=O)Nc5ccc(F)cc5)C4)nc32)cc1` (centres undefined), 2.33% (inactive).
The result for `Cc1c2ccncc2cc2c1[nH]c1ccccc12` reads 8.32% (inactive); that for `COc1ccc2[nH]c3c(Cl)ncnc3c2c1`, 2.77% (inactive); that for `COc1ccc2[nH]c(C)cc(=O)c2c1`, 17.3% (inactive).
As to `COc1ccc2[nH]c3c(=S)nc[nH]c3c2c1`, the inhibition was 16.8% (inactive).
The result for `CC(C)C(=O)N(Cc1cc2ccccc2[nH]c1=O)C(C)(C)C` reads 4.65% (inactive); that for `Cc1ccc(S(=O)(=O)N2CCN(C(=O)COC(=O)CC(C)c3ccccc3)CC2)c(C)c1` (centres undefined), -1.45% (inactive); that for `COc1ccccc1NC(=S)NCC1CCCO1` (centres undefined), 8.32% (inactive).
With `Cc1cc(F)ccc1S(=O)(=O)N1CCCOC1CNC(=O)C(=O)NCC(C)C` (centres undefined), the inhibition was 3.59% (inactive).
Under `O=C(CCC(=O)c1cccs1)NCc1ccncc1` stands 8.09% (inactive); under `COc1ccccc1CNS(=O)(=O)CCNCc1ccco1`, 7.98% (inactive).
Under `Cc1ccc(NCCc2ccc(C)nc2)cc1` stands 24.8% (inactive); under `Cc1ccc(CCNc2ccccc2C)cn1`, 6.7% (inactive).
The result for `Cc1[nH]c2ccccc2c1/C=N/NC(N)=S` reads 15.4% (inactive); that for `CCc1nnc(N/N=C/c2c(Cl)cccc2Cl)n1N`, 6.89% (inactive); that for `Cc1[nH]c2ccccc2c1/C=N/n1cnnc1`, 11.3% (inactive).
On to `Cc1ccc(/C=N/Nc2nncn2N)cc1`, for which the inhibition was -7.75% (inactive).
Regarding `CCc1nnc(N/N=C/c2ccccc2F)n1N`, the inhibition is -6.59% (inactive).
The result for `CCc1nnc(N/N=C/c2cc(C)c(C)cc2C)n1N` reads 8.58% (inactive); that for `Cc1ccc(CN(C)C(=O)CSc2nnc3n2CCCCC3)c(C)c1`, -1.85% (inactive); that for `CCC(C(=O)OC)n1cnc2c(nnn2-c2cccc(Cl)c2)c1=O` (centres undefined), -2.79% (inactive).
The result for `COc1ccc(N2CCN(C(=O)c3sc4ncn(CC(=O)N5CCCCC5)c(=O)c4c3C)CC2)cc1` reads 22.1% (inactive).
The result for `O=C(NC1CCSc2ccccc21)c1cc(S(=O)(=O)N2CCOCC2)ccc1Cl` (centres undefined) reads 0.41% (inactive).
Turning to `N#Cc1ccsc1NC(=O)CCN1C(=O)C2CCCCC2C1=O` (centres undefined), the inhibition is -1.49% (inactive).
The result for `C/C(=N\NC(=O)c1c(Cl)cnn1C)c1cccc(NC(=O)c2ccc(C)cc2)c1` reads 2.57% (inactive); that for `COC(=O)/C(=C\c1ccc([N+](=O)[O-])cc1)NC(=O)c1ccccc1`, -0.53% (inactive); that for `CCO[C@@H]1OC(C(=O)NC2CC2)=C[C@H](c2ccccc2)[C@H]1CCCO`, 2.47% (inactive).
The result for `COC1=C(Br)C(=O)c2ncccc2C1=O` reads -0.95% (inactive); that for `COC1=C(N)C(=O)c2nc(C)ccc2C1=O`, -3.53% (inactive); that for `COc1ccc(CN(CC(=O)NCc2ccco2)C(=O)CNS(=O)(=O)c2ccc(C)cc2)cc1`, -1.32% (inactive).
Under `COc1ccc(CCCN2CCC(CN3CCNC(=O)C3=O)CC2)cc1OC` stands 15.8% (inactive); under `COc1ccc(/C=N/N2CCN(c3ccc(Cl)cc3)CC2)cc1O`, 13.4% (inactive); under `C[C@H](NC(=O)c1ccc(Cl)cc1)C(=O)NNC(=O)c1cccs1`, 4.07% (inactive).
Take `O=C(O)/C(=C\c1ccc(Cl)c([N+](=O)[O-])c1)c1ccc(S(=O)(=O)N2CCCCC2)s1`: the inhibition was 9.75% (inactive).
In the case of `O=C(/C=C/c1ccco1)OCC(=O)c1ccc(OC(F)F)cc1`, the inhibition is 7.34% (inactive).
The result for `COc1cc(/C=C/C(=O)OCC(=O)c2ccc[nH]2)cc(OC)c1OC` reads 1.61% (inactive); that for `COc1cc(/C=C/C(=O)OCC(=O)c2c(N)n(C)c(=O)n(C)c2=O)ccc1O`, 17% (inactive); that for `COc1ccc(/C=C/C(=O)OCC(=O)c2ccc[nH]2)cc1`, 2.04% (inactive).
Under `Cn1c(NN)nc2sc3c(c2c1=O)CC(C)(C)OC3` stands -17.1% (inactive).
The result for `O=S(=O)(Nc1ccc(N2CCOCC2)cc1)c1ccc(F)cc1` reads 6.7% (inactive); that for `CSCC[C@H](NS(=O)(=O)c1ccc(C)cc1)C(=O)N1CCC(C(=O)N[C@@H](C)C(=O)O)CC1`, -1.38% (inactive).
Consider `O=C(CN1CCN(c2cccc(C(F)(F)F)c2)CC1)N(C1CC1)C1CCS(=O)(=O)C1` (centres undefined), for which the inhibition is -5.48% (inactive).
Under `O=C(CN1CCN(c2ccc(F)cc2)CC1)N(C1CCCC1)C1CCS(=O)(=O)C1` (centres undefined) stands 3.6% (inactive); under `CCOC(=O)c1c(C)[nH]c(C(=O)OCC(=O)Nc2cc(C)c(Cl)cc2OC)c1C`, 10.4% (inactive).
Under `Cc1ccc(NC(=O)N2CCCC2C(=O)NCc2ccc3c(c2)OCO3)cc1` (centres undefined) stands 2.95% (inactive); under `CC(C)Nc1nc(Oc2ccc(=O)n(-c3ccccc3)n2)nc(N(C)C)n1`, 12% (inactive); under `COc1cccc(N2CCN(C(=S)Nc3ccc(C)cc3C)CC2)c1`, 12.4% (inactive).
